The panel holds about 83,000 compounds, 20% with a hit somewhere; the sample as a whole holds those more often.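 A percent growth of 40 corresponds to 60% growth inhibition; 0 means no net growth; -100 means all cells died. Active threshold: below 10.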 The source made the active and inactive calls.
How the values were obtained:
Assay in all cases: NCI-60 one-dose screen, 48 h (100 = growth as untreated, 0 = no growth, -100 = all killed)
Conditions in all cases: 10 µM unless noted
NCI-H23 lung = tested on: NCI-H23 lung
NCI-H226 lung = tested on: NCI-H226 lung
NCI-H322M lung = tested on: NCI-H322M lung
HOP-62 NSCLC = tested on: HOP-62 NSCLC
NCI-H460 lung = tested on: NCI-H460 lung
HOP-92 NSCLC = tested on: HOP-92 NSCLC
NCI-H522 lung = tested on: NCI-H522 lung
A549/ATCC NSCLC = tested on: A549/ATCC NSCLC
786-0 renal = tested on: 786-0 renal
COLO 205 colon = tested on: COLO 205 colon

Measured: growth

N#C/C(=C\C=C\c1ccc(-c2cc(Cl)ccc2Cl)o1)c1nc2ccccc2s1
inactive: NCI-H23 lung 83.7% | NCI-H226 lung 78.3% | NCI-H322M lung 95% | HOP-62 NSCLC 87.7% | NCI-H460 lung 103% | HOP-92 NSCLC 89.1% | NCI-H522 lung 94.4% | A549/ATCC NSCLC 99.4% | 786-0 renal 102% | COLO 205 colon 92.9%

COc1cc(Cl)c(C)cc1NC(=O)c1cc2ccccc2cc1O
active: NCI-H23 lung 2% | NCI-H322M lung 9.8% | NCI-H460 lung 6.83% | HOP-92 NSCLC -15.4% | NCI-H522 lung -11.5%
inactive: NCI-H226 lung 13.3% | HOP-62 NSCLC 26.5% | A549/ATCC NSCLC 10% | 786-0 renal 14.1% | COLO 205 colon 86.9%

CCN1CCN(CC(=O)Nc2nc3ccc(NCc4ccc(F)cc4)cc3s2)CC1
inactive: NCI-H23 lung 90% | NCI-H226 lung 90.9% | NCI-H322M lung 94.3% | HOP-62 NSCLC 91.8% | NCI-H460 lung 98.8% | HOP-92 NSCLC 61.3% | NCI-H522 lung 104% | A549/ATCC NSCLC 99.8% | 786-0 renal 93% | COLO 205 colon 78%

N#Cc1c(Nc2ccc(N3CCOCC3)cc2)nc(SCC(=O)c2ccc(Br)cc2)nc1-c1ccccc1
inactive: NCI-H23 lung 98% | NCI-H226 lung 108% | NCI-H322M lung 97.7% | HOP-62 NSCLC 92.6% | NCI-H460 lung 114% | HOP-92 NSCLC 99.7% | NCI-H522 lung 96.2% | A549/ATCC NSCLC 97.3% | 786-0 renal 101% | COLO 205 colon 107%

COc1cc(-c2nc3c(ncc4ccc(=O)n(-c5ccccc5)c43)s2)cc(OC)c1OC
inactive: NCI-H23 lung 80.5% | NCI-H226 lung 63.3% | NCI-H322M lung 73.6% | HOP-62 NSCLC 88.6% | NCI-H460 lung 84.3% | HOP-92 NSCLC 19.1% | NCI-H522 lung 64.8% | A549/ATCC NSCLC 86.3% | 786-0 renal 46.7% | COLO 205 colon 79.2%

N#CC1CCc2c(c(-c3ccc4nc(N)sc4c3)nc3ccc4[nH]ncc4c23)C1 (stereo not given)
inactive: NCI-H23 lung 36.9% | NCI-H226 lung 51.1% | NCI-H322M lung 70.5% | HOP-62 NSCLC 54.5% | NCI-H460 lung 12.4% | HOP-92 NSCLC 70.3% | NCI-H522 lung 40.2% | A549/ATCC NSCLC 46% | 786-0 renal 49.3% | COLO 205 colon 40.5%

O=C1/C(=C\c2ccccn2)c2ccccc2N1c1c(Cl)cccc1Cl
inactive: NCI-H23 lung 13% | NCI-H226 lung 25.2% | NCI-H322M lung 61.4% | HOP-62 NSCLC 23.3% | NCI-H522 lung 36.8% | A549/ATCC NSCLC 50.3%
active: NCI-H460 lung -29.3% | HOP-92 NSCLC -7.93% | 786-0 renal -81.4% | COLO 205 colon -16.1%

CC1(C)N=C(N)N=C(N)N1c1cccc(CCc2ccccc2)c1
inactive: NCI-H23 lung 21.7% | NCI-H226 lung 48.1% | NCI-H322M lung 45.8% | HOP-62 NSCLC 45% | NCI-H460 lung 16.1% | HOP-92 NSCLC 63.2% | NCI-H522 lung 21.4% | A549/ATCC NSCLC 24.8% | 786-0 renal 30.8% | COLO 205 colon 29.5%

O=c1c2c3c(sc2n2c(-c4cc(-c5ccccc5)no4)nnc2n1Cc1ccccc1)CCCC3
inactive: NCI-H23 lung 86.4% | NCI-H226 lung 97.6% | NCI-H322M lung 97.1% | HOP-62 NSCLC 92.5% | NCI-H460 lung 86% | HOP-92 NSCLC 76.5% | NCI-H522 lung 55.2% | A549/ATCC NSCLC 49.9% | 786-0 renal 87.6% | COLO 205 colon 96.4%

CC(C)CCN(CCC(C)C)CC(O)c1cc2c(c3ccccc13)CCCC2 (stereo not given)
inactive: NCI-H23 lung 56.6% | NCI-H226 lung 70.2% | NCI-H322M lung 81.4% | HOP-62 NSCLC 85.6% | NCI-H460 lung 75.3% | HOP-92 NSCLC 40.2% | NCI-H522 lung 56.7% | A549/ATCC NSCLC 73.3% | 786-0 renal 88.8% | COLO 205 colon 60.5%

CCN1C(=O)N(CC)C2C1NC(=S)N2/N=C/c1ccc(C(F)(F)F)cc1 (stereo not given)
inactive: NCI-H23 lung 79.8% | NCI-H226 lung 74.2% | NCI-H322M lung 82.5% | HOP-62 NSCLC 71.2% | NCI-H460 lung 75.6% | HOP-92 NSCLC 50.6% | NCI-H522 lung 48.2% | A549/ATCC NSCLC 39.8% | 786-0 renal 79.7% | COLO 205 colon 80.7%

CCCCNC(=O)Oc1ccc(/C(=C(/C)Cc2ccc(OC)cc2)c2ccc(OCCN3CCCCCC3)cc2)cc1
inactive: NCI-H23 lung 85% | NCI-H226 lung 101% | NCI-H322M lung 97.1% | HOP-62 NSCLC 85.6% | NCI-H460 lung 53.8% | HOP-92 NSCLC 53.3% | NCI-H522 lung 68.5% | A549/ATCC NSCLC 68% | 786-0 renal 76.3% | COLO 205 colon 57%

C/C=C(\C)C(=O)N[C@H]1C(O)C[C@]2(C)C3CC[C@@]4(C)C(CC[C@@H]4C(C)N(C)C)C3CCC2C1O (stereo not given in full)
inactive: NCI-H23 lung 68.7% | NCI-H226 lung 115% | NCI-H322M lung 65.2% | HOP-62 NSCLC 86.8% | NCI-H460 lung 30.7% | HOP-92 NSCLC 46.6% | NCI-H522 lung 90.6% | A549/ATCC NSCLC 81.6% | 786-0 renal 68.4% | COLO 205 colon 29.4%

N#Cc1cncc(-c2ccc3ncnc(Nc4cccc(Cl)c4)c3c2)c1
inactive: NCI-H23 lung 62.4% | NCI-H226 lung 69.9% | NCI-H322M lung 28.7% | HOP-62 NSCLC 61.5% | NCI-H460 lung 75.2% | HOP-92 NSCLC 18.6% | NCI-H522 lung 65.2% | A549/ATCC NSCLC 62.3% | 786-0 renal 61.6% | COLO 205 colon 96.6%

Reference: PubChem BioAssay (NCI)
